Screening data as filed in PubChem BioAssay.
An excerpt weighted towards active compounds, which were near 8.1% of everything screened.
KB-V1 cytotox = KB-V1 MDR subline cytotoxicity; hit rate 3.4% among 400,000; Potency, µM (top dose mostly 46.1 µM), actives largely listed as cytotoxic; AID 1347076; KB-V1 MDR cells viability, CellTiter-Glo, 72 h; note: % is set by controls: 0 for no effect and ±100 for the full control effect; nearly all actives have a fitted effect of over 60% in size
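KB-V1 cells (P-gp-expressing MDR subline of KB-3-1) in phenol-red-free DMEM with 10% FBS were exposed to library compounds over a concentration series for 72 h at 37 degrees C. Viability read by CellTiter-Glo luminescence; concentration-effect curves fitted after normalization.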
SW480 rerep = inducers of DNA re-replication in SW480 colon cancer cells; SW480 DNA re-replication, Hoechst DNA content imaging, 48 h; Potency, µM (highest dose often 46.1 µM), inactives show at the highest dose re-replication activation, hits mostly activators; hit rate 1.8% among 340,000; note: % of control where 0% means no effect; nearly all actives have a fitted effect of over 55% in size
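Compounds, transferred as 23 nL by pin tool, were incubated with cells for 48 hr; DNA content per nucleus was then quantified by Hoechst staining and fluorescence plate imaging.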
ELG1 repair inh = blocks ELG1-dependent DNA repair in HEK293T cells; hit rate 2.3% among 330,000; HEK293T ELG1-luciferase reporter, luminescence, 16 h; DNA damage induced by 5-fluorouridine; Potency, µM (doses to about 46.1 µM), without a hit: top-dose activity change, negative = inhibition, actives largely listed as inhibitors; note: % is set by controls: 0 for no effect and ±100 for the full control effect; nearly all actives have a fitted effect of over 55% in size
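Overnight (16 hr) co-exposure of 2,000 cells/well to 5-fluorouridine and compound at 37 °C preceded detection. Luciferase was quantified via ONE-Glo luminescence; loss of signal denotes inhibition.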
MCF10A rereplic = DNA re-replication induction in MCF 10a cells | MCF 10A DNA re-replication, Hoechst nuclear intensity, 48 h | Potency, µM (top dose mostly 46.1 µM), for the others: top-dose activity, positive = re-replication, most hits filed as activators | hit rate 2.9% among 350,000 | AID 624296; note: % of control where 0% means no effect; nearly all actives have a fitted effect of over 50% in size
KB-3-1 cytotox = KB-3-1 parental cell cytotoxicity; KB-3-1 viability, CellTiter-Glo ATP luminescence, 72 h; Potency, µM (top dose mostly 46.1 µM), most hits filed as cytotoxic; hit rate 1.4% among 400,000; AID 1347075; note: % is set by controls: 0 for no effect and ±100 for the full control effect; nearly all actives have a fitted effect of over 60% in size
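Cytotoxicity in the drug-sensitive parental line KB-3-1 was scored as loss of CellTiter-Glo luminescence following 72 h incubation with compound. Values come from curve fitting of normalized concentration-response data.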
* = called active by the depositor. Calls come from the whole dose curve; as a rule, active = well fitted curve in the direction sought with a large enough effect; inconclusive = small, poorly fitted or top-dose-only effect, or another doubt; inactive = no such curve, though single readings can be large; an effect the other way counts as inactive or inconclusive. Potency is the fitted concentration of half-maximal effect.

`COCc1cc(C)n(CC(=O)Nc2cccc(C)c2)c(=O)c1C#N` gave KB-V1 cytotox inactive, SW480 rerep -18%, ELG1 repair inh -2%, MCF10A rereplic 8% and KB-3-1 cytotox inactive.
For COc1ccccc1NS(=O)(=O)c1cc(C(=O)NCC(c2cccs2)N2CCOCC2)ccc1C (configuration not stated) the results were KB-V1 cytotox inactive, SW480 rerep -5%, ELG1 repair inh inconclusive, MCF10A rereplic 3% and KB-3-1 cytotox inactive.
Screening COc1ccc(C(=O)/C=C/c2ccccc2)c(OC)c1 returned KB-V1 cytotox inactive, SW480 rerep 28%, ELG1 repair inh inconclusive, MCF10A rereplic inconclusive and KB-3-1 cytotox inconclusive.
`COc1ccc(Cn2nnnc2CN2CCC(O)(c3ccccc3F)CC2)cc1` gave KB-V1 cytotox inactive, SW480 rerep 2%, ELG1 repair inh inconclusive, MCF10A rereplic -8% and KB-3-1 cytotox inactive.
For COc1cc(CNCCc2c[nH]c3ccccc23)ccc1OCc1ccc(F)cc1 the results were KB-V1 cytotox 5.2µM*, SW480 rerep inconclusive, ELG1 repair inh -11%, MCF10A rereplic inconclusive and KB-3-1 cytotox inactive.
CC(Cl)C(=O)NC(=O)NC12CC3CC(CC(C3)C1)C2 (configuration not stated) was read as KB-V1 cytotox inactive, ELG1 repair inh inconclusive, MCF10A rereplic 16% and KB-3-1 cytotox inactive.
Cc1oc(-c2ccccc2F)nc1CSCC(=O)NC1CCCC1 was read as KB-V1 cytotox inconclusive, SW480 rerep 2%, ELG1 repair inh 8%, MCF10A rereplic 8% and KB-3-1 cytotox inactive.
CCn1ccc2cc(S(=O)(=O)N3CCC(C(=O)NCCOC)CC3)ccc21 was read as KB-V1 cytotox inconclusive and KB-3-1 cytotox inactive.
Screening O=C(NCc1cccnc1)c1cc(C2CCCCN2C(=O)OCc2ccccc2)on1 (configuration not stated) returned KB-V1 cytotox inactive and KB-3-1 cytotox inactive.
`COc1ccc(-c2nnc(SCC(=O)Nc3ccc(C)cc3)n2C)cc1` gave KB-V1 cytotox inactive, SW480 rerep 2%, ELG1 repair inh -19%, MCF10A rereplic -8% and KB-3-1 cytotox inactive.
Screening CC(C)CC(=O)Nc1cccc(-c2nc3ccccc3[nH]2)c1 returned KB-V1 cytotox inactive, SW480 rerep 22%, ELG1 repair inh 0%, MCF10A rereplic 1% and KB-3-1 cytotox inactive.
Screening CCn1c(SCC(=O)N/N=C/c2c[nH]c3ccccc23)nnc1-c1ccc(C(C)(C)C)cc1 returned KB-V1 cytotox inactive, SW480 rerep inconclusive, ELG1 repair inh 18µM*, MCF10A rereplic inconclusive and KB-3-1 cytotox inactive.
For COc1cc(/C=N/NC(=O)c2ccc(CSc3nc4ccccc4[nH]3)cc2)cc(OC)c1OC the results were KB-V1 cytotox inconclusive, SW480 rerep inconclusive, ELG1 repair inh 7.3µM*, MCF10A rereplic inconclusive and KB-3-1 cytotox inactive.
Screening Cc1cc(C)cc(NC(=O)c2cccc(N3C(=O)C4C5C=CC(C5)C4C3=O)c2)c1 (configuration not stated) returned KB-V1 cytotox inactive, SW480 rerep 13%, ELG1 repair inh 2%, MCF10A rereplic 7% and KB-3-1 cytotox inactive.
`CNc1nc(-c2ccccc2)nnc1C(F)(F)F` gave KB-V1 cytotox inactive, SW480 rerep 2%, ELG1 repair inh 23%, MCF10A rereplic -1% and KB-3-1 cytotox inactive.
Screening Cc1cc(C(=O)CSc2nncs2)c(C)n1-c1c(C)n(C)n(-c2ccccc2)c1=O returned KB-V1 cytotox inactive, SW480 rerep -1%, ELG1 repair inh 0%, MCF10A rereplic 4% and KB-3-1 cytotox inactive.
Screening CC(OC(=O)C1CCN(S(=O)(=O)c2ccc(C(C)(C)C)cc2)CC1)C(=O)N1CCOCC1 (configuration not stated) returned KB-V1 cytotox 16µM*, SW480 rerep 1%, ELG1 repair inh 0%, MCF10A rereplic inconclusive and KB-3-1 cytotox inactive.
For COc1cccc2c1C(=O)c1c(O)c3c(c(O)c1C2=O)C[C@@](O)(C(C)=O)C[C@@H]3O[C@H]1C[C@H](N)[C@H](O)[C@H](C)O1 the results were KB-V1 cytotox inconclusive, SW480 rerep -4%, ELG1 repair inh 3.3µM*, MCF10A rereplic 13% and KB-3-1 cytotox 0.013µM*.
`Nc1nnc(-c2ccncc2)s1` gave KB-V1 cytotox inactive, SW480 rerep -3%, ELG1 repair inh -18%, MCF10A rereplic 2% and KB-3-1 cytotox inactive.
Screening COc1ccc(-c2cc(C(=O)N(C)CC(=O)Nc3ccccc3Br)c3ccccc3n2)cc1OC returned KB-V1 cytotox 9.2µM*, SW480 rerep -29%, ELG1 repair inh inconclusive, MCF10A rereplic -2% and KB-3-1 cytotox inactive.
For COc1ccc(NC(C)C(=O)N/N=C/c2ccc([N+](=O)[O-])s2)cc1 (configuration not stated) the results were KB-V1 cytotox inconclusive, SW480 rerep inconclusive, ELG1 repair inh 18µM*, MCF10A rereplic 11% and KB-3-1 cytotox inactive.
Screening Cc1cccc(NC(=S)NCC23C=CC(O2)C2C(=O)N(c4ccc(Cl)cc4)C(=O)C23)c1 (configuration not stated) returned KB-V1 cytotox inconclusive, SW480 rerep inconclusive, ELG1 repair inh -4%, MCF10A rereplic inconclusive and KB-3-1 cytotox inactive.
`Cc1ccc(C(=O)O)cc1-c1ccc(/C=C2\SC(=O)N(CC(=O)Nc3ccccc3)C2=O)o1` gave KB-V1 cytotox inactive, SW480 rerep -26%, ELG1 repair inh -13%, MCF10A rereplic 23µM* and KB-3-1 cytotox inactive.
For FC(F)(F)c1ccc(/C=N/n2c(C3CCCCC3)n[nH]c2=S)cc1 the results were KB-V1 cytotox inactive, SW480 rerep -8%, ELG1 repair inh -5%, MCF10A rereplic 23µM* and KB-3-1 cytotox inactive.
`N#CN=C(N)c1ccccc1` gave KB-V1 cytotox inactive, SW480 rerep -12%, ELG1 repair inh -4%, MCF10A rereplic -11% and KB-3-1 cytotox inactive.
Screening COc1ccc(Cc2noc(CN3CCCC(C(=O)c4cccs4)C3)n2)cc1OC (configuration not stated) returned KB-V1 cytotox inconclusive, SW480 rerep 31%, ELG1 repair inh 18µM*, MCF10A rereplic -9% and KB-3-1 cytotox inactive.
`N#CCCn1cc(/C=N/O)c(-c2ccc(F)cc2)n1` gave KB-V1 cytotox inconclusive, SW480 rerep 1%, ELG1 repair inh -6%, MCF10A rereplic -1% and KB-3-1 cytotox inactive.
`COc1ccc(/C=C2\CN(Cc3ccccc3)C/C(=C\c3ccc(OC)c(O)c3)C2=O)cc1O` gave KB-V1 cytotox inactive, SW480 rerep 3.7µM*, ELG1 repair inh inconclusive, MCF10A rereplic inconclusive and KB-3-1 cytotox 5.2µM*.
`COc1ccc(-c2nc3ccccc3o2)cc1NC(=O)COc1ccc(C)c(C)c1` gave KB-V1 cytotox inconclusive and KB-3-1 cytotox 5.8µM*.
`CCOC(=O)c1c(/N=C/N(C)C)sc(/C=N/Nc2ccccc2)c1-c1ccccc1Cl` gave KB-V1 cytotox inactive, SW480 rerep 18µM*, ELG1 repair inh 21µM*, MCF10A rereplic 15µM* and KB-3-1 cytotox inactive.
